{"source": "PubChem BioAssay (Tox21)", "note": "Inconclusive results are not listed. Where a call stands in place of a potency, no number is given. Some compounds were tested as several samples or in several runs, with calls that do not always agree. The source made the active and inactive calls. The call rests on the fitted dose curve; in most records, active means well fitted activation curve with a large enough effect in the repeat runs; inconclusive means weak or mixed curves; inactive means flat fitted curve, though single readings scatter. Potency means the concentration at half of the fitted maximal effect."}
{"experiment": "A CellTox Green Cytotoxicity Assay to monitor cytotoxicity in HEK293 cells - 32 hour (AID 1224881); further: nearly all actives have a fitted effect of over 40% in size", "conditions": "CellTox Green fluorescence; series mostly up to 76.8 µM", "from_the_text": "National Center for Advancing Translational Sciences [NCATS]\nNIH Chemical Genomics Center [NCGC]\nU.S. Environmental Protection Agency [EPA]\nNational Institutes of Environmental Health Sciences [NIEHS]\nNational Toxicology Program [NTP]\nCell-based models are critical for drug discovery. Determining the natural cytotoxic effects resulting from test compounds is an essential research activity. A CellTox Green Cytotoxicity Assay to monitor cytotoxicity in real time of continues cell culture during 40 hours of the compound treatment was used to screen Tox21 10K library compounds in Hek293 cells. CellTox Green Cytotoxicity Assay is a nonlytic, homogeneous, biofluorescent method to measure cytotoxicity in cell culture after experimental manipulation. The assay system uses a proprietary asymmetric cyanine dye that is excluded from viable cells but preferentially stains the dead cell's DNA. […] Viable cells produce no appreciable increases in fluorescence. Therefore, the fluorescence signal produced by the binding interaction with dead cell DNA is proportional to cytotoxicity.\nThe mixture of Hek293 cell suspension and reagents were dispensed at 600cells/6 ul/well in 1536-well tissue culture treated black solid bottom plates using a Multidrop dispenser. After the assay plates were incubated at a 37 C/5% CO2 incubator for 5 hours, 23 nL of compounds dissolved in DMSO, positive and negative controls was transferred to the assay plate by a pintool work station. The plates were incubated at 37 C for 40 hours. The fluorescence intensity were measured at 0h, 8h, 16h, 24h, 32h and 40h time points using ViewLux plate reader during compound treatment."}
{"smiles": "ON=C1CCCC1", "Potency": "inactive"}
{"smiles": "CC/C(=C(\\c1ccc(O)cc1)c1ccc(OCCN(C)C)cc1)c1ccccc1", "Potency": "43.8 µM (active)"}
{"smiles": "CN(C)C(=O)C1(N2CCCCC2)CCN(CC[C@@]2(c3ccc(Cl)c(Cl)c3)CN(C(=O)c3ccccc3)CCO2)CC1", "Potency": "32.4 µM (active)"}
{"smiles": "CCCCN(CCCC)C(=O)N(CCCC)CCCC", "Potency": "inactive"}
{"smiles": "CCCCN1CCCC[C@H]1C(=O)Nc1c(C)cccc1C", "Potency": "inactive"}
{"smiles": "C=CC(=O)OCC(CO)(COCC(COC(=O)C=C)(COC(=O)C=C)COC(=O)C=C)COC(=O)C=C", "Potency": "43.1 µM (active)"}
{"smiles": "Cc1[nH]nc2c1N=C(c1ccccc1Cl)c1cc([N+](=O)[O-])ccc1N2", "Potency": "inactive"}
{"smiles": "CC(C)(C)c1ccc(C(=O)CCCN2CCC(OC(c3ccccc3)c3ccccc3)CC2)cc1", "Potency": "23.9 µM (active)"}
{"smiles": "COc1cc(/C=C/C(=O)O[C@H]2CC[C@]34C[C@]35CC[C@]3(C)[C@@H]([C@H](C)CCC=C(C)C)CC[C@@]3(C)[C@@H]5CC[C@H]4C2(C)C)ccc1O", "Potency": "inactive"}
{"smiles": "CCCCCCCC[N+](CCCCCCCC)(CCCCCCCC)CCCCCCCC", "Potency": "15.5 µM (active)"}
{"smiles": "COc1c(C)c2c(c(O)c1C/C=C(\\C)CCC(=O)O)C(=O)OC2", "Potency": "inactive"}
{"smiles": "CCN(C(=O)c1cc(C)cc(OC[C@H](C)Nc2ccncc2)c1)C(C)C", "Potency": "inactive"}
{"smiles": "C[C@H]1[C@H]2CC[C@H]3[C@@H]4CC=C5C[C@@H](N(C)C)CC[C@]5(C)[C@H]4CC[C@]23CN1C", "Potency": "inactive"}
{"smiles": "CCOC(=O)c1nc(C(Cl)(Cl)Cl)n(-c2ccc(Cl)cc2Cl)n1", "Potency": "inactive"}
{"smiles": "Nc1ccccc1O", "Potency": "inactive"}
{"smiles": "O=C(OC[C@H]1O[C@@H](OC(=O)c2cc(O)c(O)c(OC(=O)c3cc(O)c(O)c(O)c3)c2)[C@H](OC(=O)c2cc(O)c(O)c(OC(=O)c3cc(O)c(O)c(O)c3)c2)[C@@H](OC(=O)c2cc(O)c(O)c(OC(=O)c3cc(O)c(O)c(O)c3)c2)[C@@H]1OC(=O)c1cc(O)c(O)c(OC(=O)c2cc(O)c(O)c(O)c2)c1)c1cc(O)c(O)c(OC(=O)c2cc(O)c(O)c(O)c2)c1", "cytotoxicity increase": "-42.7% [at 15.8 µM] (inactive)"}
{"smiles": "CC(=O)OCC(C)OC(C)=O", "note": "(stereo not given)", "Potency": "inactive"}
{"smiles": "CC(=O)SC[C@@H](Cc1ccccc1)C(=O)NCC(=O)OCc1ccccc1", "Potency": "inactive"}
{"smiles": "CCCCCCCCCCCCc1ccc(O)cc1", "Potency": "49 µM (active)"}
{"smiles": "C/C(=C(/OCCOc1ccc(Cl)cc1)c1ccc(Cl)cc1Cl)n1ccnc1", "Potency": "inactive"}
{"smiles": "CCCCC(CC)COC(=O)c1ccccc1C(=O)O", "note": "(stereo not given)", "Potency": "inactive"}
{"smiles": "C=C(C)C(=O)OCC(O)COc1ccc(C(C)(C)c2ccc(OCC(O)COC(=O)C(=C)C)cc2)cc1", "note": "(stereo not given)", "Potency": "inactive"}
{"smiles": "S=c1[nH]c2ccccc2s1", "Potency": "49 µM (active)"}
{"smiles": "O=C(Nc1cccc([N+](=O)[O-])c1)c1cc2ccccc2cc1O", "Potency": "inactive"}
{"smiles": "CCc1oc2ccccc2c1C(=O)c1cc(Br)c(O)c(Br)c1", "Potency": "inactive"}
{"smiles": "CC(C)(C)C1CCC(CC2=C(O)c3ccccc3C(=O)C2=O)CC1", "note": "(stereo not given)", "Potency": "21.3 µM (active)"}
{"smiles": "CCCCC(CC)COP(=O)(O)OCC(CC)CCCC", "note": "(stereo not given)", "Potency": "43.6 µM (active)"}
{"smiles": "On1ccccc1=S", "Potency": "1.22 µM (active)"}
{"smiles": "O=c1[nH]sc2ccccc12", "Potency": "54.9 µM (active)"}
{"smiles": "O=C1c2ccccc2Cc2ccccc21", "Potency": "inactive"}
{"smiles": "CCCCCCCCCCC=O", "Potency": "inactive"}
{"smiles": "CC[C@H](c1ccc(O)cc1)[C@@H](CC)c1ccc(O)cc1", "Potency": "38.9 µM (active) and inactive"}
{"smiles": "CCCCCCCCCCCCCCCCCC[N+](C)(C)Cc1ccccc1", "Potency": "24.8 µM (active)"}
{"smiles": "Cc1cc(=O)oc2cc(N(C)C)ccc12", "Potency": "inactive"}
{"smiles": "O=c1cc(-c2ccc(O)cc2)oc2cc(O)cc(O)c12", "Potency": "inactive"}
{"smiles": "Nc1ccc2c3c(cccc13)-c1ccccc1-2", "Potency": "44.1 µM (active)"}
{"smiles": "CC(=O)N1CCN(c2ccc(OC[C@H]3CO[C@](Cn4ccnc4)(c4ccc(Cl)cc4Cl)O3)cc2)CC1", "Potency": "49 µM (active)"}
{"smiles": "CN(C)c1ccc(SC#N)cc1", "Potency": "inactive"}
{"smiles": "O=[N+]([O-])c1ccccc1Nc1ccccc1", "Potency": "inactive"}
{"smiles": "Nc1cc(C(F)(F)F)ccc1S", "Potency": "inactive"}
